# Experimental data as given in PubChem BioAssay (NCI).
# About 79,000 compounds went through this panel and 15% of them were active in at least one assay; those are over-represented in the sample as a whole. A number with no mark means an inactive call. Activity calls are given as the source filed them. Cut-off read from the data, not from the text of the source: active = growth inhibition above about 70%; inactive = the rest.
# Key:
# [1] = NCI Yeast Anticancer Drug Screen. Data for the rad52 strain (AID 147);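 note: 0% = growth of vehicle-treated control cultures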; conditions: S. cerevisiae rad52 mutant growth inhibition, hits give high values
# In short: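 Read-out: growth inhibition versus vehicle-treated controls. Cells were a DNA repair-deficient yeast strain treated with compounds.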
# [2] = NCI Yeast Anticancer Drug Screen. Data for the wt1 strain (AID 149);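 note: 0% = growth of vehicle-treated wt1 cultures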; conditions: S. cerevisiae wt1 strain (SPY 50644) growth inhibition, hits give high values
# In short: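 Yeast wt1 strain exposed to compounds; growth inhibition measured relative to vehicle-treated controls.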
# [3] = NCI Yeast Anticancer Drug Screen. Data for the mgt1 strain (AID 153); conditions: S. cerevisiae mgt1 mutant growth inhibition, hits give high values
# In short: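 mgt1 yeast grown with test compound; read-out is growth inhibition versus vehicle-treated cultures.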
# [4] = NCI Yeast Anticancer Drug Screen. Data for the rad50 strain (AID 155);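 note: 0% = growth of vehicle-only cultures of the same strain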; conditions: S. cerevisiae rad50 strain growth inhibition, hits give high values
# In short: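 Yeast carrying a defined DNA repair defect were exposed to test compounds, and growth was compared with vehicle-treated controls to give percent inhibition.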
# [5] = NCI Yeast Anticancer Drug Screen. Data for the mec2-1 strain (AID 157); conditions: S. cerevisiae mec2-1 strain, hits give high values
# In short: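 Yeast mec2-1 mutant treated with compound. Readout: growth inhibition vs vehicle controls.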
# [6] = NCI Yeast Anticancer Drug Screen. Data for the rad14 strain (AID 159);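 note: 0% = growth of vehicle-treated control cultures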; conditions: S. cerevisiae rad14 strain growth inhibition, hits give high values
# In short: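 Yeast cells carrying a defined DNA-repair defect were exposed to compounds, and growth inhibition was calculated relative to vehicle-treated control cultures.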
# [7] = NCI Yeast Anticancer Drug Screen. Data for the sgs1 mgt1 strain (AID 161);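 note: 0% = growth of cultures given vehicle only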; conditions: S. cerevisiae sgs1 mgt1 strain, hits give high values
# In short: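 Read-out: growth inhibition vs vehicle controls. Cells: mutant yeast strain deficient in DNA damage repair.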
# [8] = NCI Yeast Anticancer Drug Screen. Data for the CLN2oe strain (AID 163);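 note: 0% = growth of vehicle-only control cultures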; conditions: S. cerevisiae CLN2oe strain, hits give high values
# In short: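 Read-out: yeast growth inhibition, expressed relative to vehicle-only controls. The strain bears an engineered cell-cycle alteration.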
# [9] = NCI Yeast Anticancer Drug Screen. Data for the cln2 rad14 strain (AID 165);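 note: 0% = growth equal to vehicle treated cultures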; conditions: S. cerevisiae cln2 rad14 strain, hits give high values
# In short: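 cln2 rad14 yeast strain; compound exposure; growth inhibition read vs vehicle controls.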
# [10] = NCI Yeast Anticancer Drug Screen. Data for the bub3 strain (AID 167); conditions: S. cerevisiae bub3 mutant strain, hits give high values
# In short: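 Compounds were applied to a genetically altered yeast strain carrying a cell-cycle control defect. Growth inhibition was scored against vehicle-treated controls.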
# [11] = NCI Yeast Anticancer Drug Screen. Data for the wt2 strain (AID 169);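 note: 0% = growth of vehicle-treated yeast cultures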; conditions: S. cerevisiae wt2 strain growth inhibition, hits give high values
# In short: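 Read-out: growth inhibition versus vehicle-treated control cultures after compound exposure of the yeast strain.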
# [12] = NCI Yeast Anticancer Drug Screen. Data for the mlh1 strain (AID 171);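 note: 0% = growth of vehicle-treated control cultures of the same strain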; conditions: S. cerevisiae mlh1 strain growth inhibition, hits give high values
# In short: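 Read-out: growth inhibition versus vehicle controls. Strain: engineered yeast with a defined DNA repair or cell cycle defect, compound-treated.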
# [13] = NCI Yeast Anticancer Drug Screen. Data for the sgs1 strain (AID 173);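 note: 0% = growth of vehicle-only control cultures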; conditions: S. cerevisiae sgs1 mutant, hits give high values
# In short: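 Read-out: yeast growth inhibition relative to vehicle controls, following compound exposure of a strain with a defined DNA repair/cell cycle alteration.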
# [14] = NCI Yeast Anticancer Drug Screen. Data for the mlh1 rad18 strain (AID 175); conditions: S. cerevisiae mlh1 rad18 strain growth inhibition, hits give high values
# In short: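 Yeast w/ defined DNA-repair lesions; compound exposure; growth vs vehicle controls → % inhibition.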
# [15] = NCI Yeast Anticancer Drug Screen. Data for the rad18 strain (AID 177); conditions: S. cerevisiae rad18 mutant growth inhibition, hits give high values
# In short: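 Readout: growth inhibition vs vehicle controls. Cells: genetically altered yeast strain, DNA repair defect.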
# [16] = NCI Yeast Anticancer Drug Screen. Data for the rad50EPP+ strain (AID 151);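 note: 0% = growth of vehicle-treated control cultures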; conditions: S. cerevisiae rad50 mutant strain, hits give high values
# In short: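 Growth inhibition read against vehicle controls in rad50EPP+ yeast, a strain altered in DNA damage repair, after compound exposure.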
# [17] = at 5.0 µM (retest, dose inferred, filed as 0.5)
# [18] = at 50.0 µM (retest, dose inferred, filed as 5.0)
compound,measurement,setting,value
Cc1ccc(S/N=C\c2ccccc2O)cc1,growth inhibition,[1]; at 1.2 µM,1%
same,growth inhibition,[1]; at 3.7 µM,-6%
same,growth inhibition,[1]; at 11.0 µM,-3%
same,growth inhibition,[1]; at 33.0 µM,0%
same,growth inhibition,[1]; at 100.0 µM,8%
same,growth inhibition,[2]; at 1.2 µM,-1%
same,growth inhibition,[2]; at 3.7 µM,0%
same,growth inhibition,[2]; at 11.0 µM,0%
same,growth inhibition,[2]; at 33.0 µM,1%
same,growth inhibition,[2]; at 100.0 µM,1%
same,growth inhibition,[3]; at 1.2 µM,2%
same,growth inhibition,[3]; at 3.7 µM,-1%
same,growth inhibition,[3]; at 11.0 µM,1%
same,growth inhibition,[3]; at 33.0 µM,7%
same,growth inhibition,[3]; at 100.0 µM,-1%
same,growth inhibition,[4]; at 1.2 µM,-2%
same,growth inhibition,[4]; at 3.7 µM,-12%
same,growth inhibition,[4]; [17],-130%
same,growth inhibition,[4]; at 11.0 µM,2%
same,growth inhibition,[4]; at 33.0 µM,12%
same,growth inhibition,[4]; [18],79% (active)
same,growth inhibition,[4]; at 50.0 µM,89.6% (active)
same,growth inhibition,[4]; at 100.0 µM,6%
same,growth inhibition,[5]; at 1.2 µM,0%
same,growth inhibition,[5]; at 3.7 µM,3%
same,growth inhibition,[5]; [17],-48%
same,growth inhibition,[5]; at 11.0 µM,-11%
same,growth inhibition,[5]; at 33.0 µM,-1%
same,growth inhibition,[5]; [18],-4%
same,growth inhibition,[5]; at 50.0 µM,73.6% (active)
same,growth inhibition,[5]; at 100.0 µM,7%
same,growth inhibition,[6]; at 1.2 µM,-2%
same,growth inhibition,[6]; at 3.7 µM,-6%
same,growth inhibition,[6]; at 11.0 µM,-4%
same,growth inhibition,[6]; at 33.0 µM,-3%
same,growth inhibition,[6]; at 100.0 µM,1%
same,growth inhibition,[7]; [17],-59%
same,growth inhibition,[7]; [18],53%
same,growth inhibition,[7]; at 50.0 µM,62%
same,growth inhibition,[8]; at 1.2 µM,2%
same,growth inhibition,[8]; at 3.7 µM,1%
same,growth inhibition,[8]; at 11.0 µM,2%
same,growth inhibition,[8]; at 33.0 µM,2%
same,growth inhibition,[8]; at 100.0 µM,4%
same,growth inhibition,[9]; [17],-58%
same,growth inhibition,[9]; [18],-23%
same,growth inhibition,[9]; at 50.0 µM,34.9%
same,growth inhibition,[10]; at 1.2 µM,-4%
same,growth inhibition,[10]; at 3.7 µM,-6%
same,growth inhibition,[10]; [17],-59%
same,growth inhibition,[10]; at 11.0 µM,-2%
same,growth inhibition,[10]; at 33.0 µM,-5%
same,growth inhibition,[10]; [18],47%
same,growth inhibition,[10]; at 50.0 µM,76.5% (active)
same,growth inhibition,[10]; at 100.0 µM,4%
same,growth inhibition,[11]; at 1.2 µM,4%
same,growth inhibition,[11]; at 3.7 µM,4%
same,growth inhibition,[11]; at 11.0 µM,5%
same,growth inhibition,[11]; at 33.0 µM,0%
same,growth inhibition,[11]; at 100.0 µM,-1%
same,growth inhibition,[12]; at 1.2 µM,9%
same,growth inhibition,[12]; at 3.7 µM,2%
same,growth inhibition,[12]; at 11.0 µM,-2%
same,growth inhibition,[12]; at 33.0 µM,0%
same,growth inhibition,[12]; at 100.0 µM,1%
same,growth inhibition,[13]; at 1.2 µM,3%
same,growth inhibition,[13]; at 3.7 µM,7%
same,growth inhibition,[13]; at 11.0 µM,7%
same,growth inhibition,[13]; at 33.0 µM,9%
same,growth inhibition,[13]; at 100.0 µM,6%
same,growth inhibition,[14]; [17],-112%
same,growth inhibition,[14]; [18],31%
same,growth inhibition,[14]; at 50.0 µM,94.3% (active)
same,growth inhibition,[15]; at 1.2 µM,-1%
same,growth inhibition,[15]; at 3.7 µM,0%
same,growth inhibition,[15]; at 11.0 µM,0%
same,growth inhibition,[15]; at 33.0 µM,1%
same,growth inhibition,[15]; at 100.0 µM,9%
Clc1ccccc1C1OC1c1ccccc1Cl (stereo unspecified),growth inhibition,[1]; at 1.2 µM,-29%
same,growth inhibition,[1]; at 3.7 µM,-38%
same,growth inhibition,[1]; at 11.0 µM,-61%
same,growth inhibition,[1]; at 33.0 µM,-18%
same,growth inhibition,[1]; at 100.0 µM,-32%
same,growth inhibition,[16]; at 1.2 µM,-86%
same,growth inhibition,[16]; at 3.7 µM,-56%
same,growth inhibition,[16]; at 11.0 µM,-40%
same,growth inhibition,[16]; at 33.0 µM,20%
same,growth inhibition,[16]; at 100.0 µM,70% (active)
same,growth inhibition,[3]; at 1.2 µM,-60%
same,growth inhibition,[3]; at 3.7 µM,-90%
same,growth inhibition,[3]; at 11.0 µM,-65%
same,growth inhibition,[3]; at 33.0 µM,-35%
same,growth inhibition,[3]; at 100.0 µM,-27%
same,growth inhibition,[4]; at 1.2 µM,-66%
same,growth inhibition,[4]; at 3.7 µM,-62%
same,growth inhibition,[4]; [17],57%
same,growth inhibition,[4]; at 11.0 µM,-73%
same,growth inhibition,[4]; at 33.0 µM,-51%
same,growth inhibition,[4]; [18],100% (active)
same,growth inhibition,[4]; at 50.0 µM,38.6%
same,growth inhibition,[4]; at 100.0 µM,14%
same,growth inhibition,[5]; at 1.2 µM,-92%
same,growth inhibition,[5]; at 3.7 µM,-86%
same,growth inhibition,[5]; [17],55%
same,growth inhibition,[5]; at 11.0 µM,-94%
same,growth inhibition,[5]; at 33.0 µM,-75%
same,growth inhibition,[5]; [18],99% (active)
same,growth inhibition,[5]; at 50.0 µM,21.9%
same,growth inhibition,[5]; at 100.0 µM,-37%
same,growth inhibition,[6]; at 1.2 µM,-46%
same,growth inhibition,[6]; at 3.7 µM,-46%
same,growth inhibition,[6]; at 11.0 µM,-50%
same,growth inhibition,[6]; at 33.0 µM,-43%
same,growth inhibition,[6]; at 100.0 µM,-9%
same,growth inhibition,[7]; [17],-17%
same,growth inhibition,[7]; [18],98% (active)
same,growth inhibition,[7]; at 50.0 µM,44.9%
same,growth inhibition,[8]; at 1.2 µM,-3%
same,growth inhibition,[8]; at 3.7 µM,7%
same,growth inhibition,[8]; at 11.0 µM,-1%
same,growth inhibition,[8]; at 33.0 µM,-1%
same,growth inhibition,[8]; at 100.0 µM,8%
same,growth inhibition,[9]; [17],37%
same,growth inhibition,[9]; [18],99% (active)
same,growth inhibition,[9]; at 50.0 µM,13.6%
same,growth inhibition,[10]; at 1.2 µM,-56%
same,growth inhibition,[10]; at 3.7 µM,-53%
same,growth inhibition,[10]; [17],0%
same,growth inhibition,[10]; at 11.0 µM,-47%
same,growth inhibition,[10]; at 33.0 µM,-42%
same,growth inhibition,[10]; [18],98% (active)
same,growth inhibition,[10]; at 50.0 µM,41.6%
same,growth inhibition,[10]; at 100.0 µM,-6%
same,growth inhibition,[11]; at 1.2 µM,-49%
same,growth inhibition,[11]; at 3.7 µM,-71%
same,growth inhibition,[11]; at 11.0 µM,-69%
same,growth inhibition,[11]; at 33.0 µM,-46%
same,growth inhibition,[11]; at 100.0 µM,-16%
same,growth inhibition,[12]; at 1.2 µM,-69%
same,growth inhibition,[12]; at 3.7 µM,-69%
same,growth inhibition,[12]; at 11.0 µM,-35%
same,growth inhibition,[12]; at 33.0 µM,-50%
same,growth inhibition,[12]; at 100.0 µM,24%
same,growth inhibition,[13]; at 1.2 µM,-78%
same,growth inhibition,[13]; at 3.7 µM,-72%
same,growth inhibition,[13]; at 11.0 µM,-81%
same,growth inhibition,[13]; at 33.0 µM,-38%
same,growth inhibition,[13]; at 100.0 µM,18%
same,growth inhibition,[14]; [17],57%
same,growth inhibition,[14]; [18],100% (active)
same,growth inhibition,[14]; at 50.0 µM,5%
same,growth inhibition,[15]; at 1.2 µM,-59%
same,growth inhibition,[15]; at 3.7 µM,-48%
same,growth inhibition,[15]; at 11.0 µM,-64%
same,growth inhibition,[15]; at 33.0 µM,-48%
same,growth inhibition,[15]; at 100.0 µM,2%
